Hits are enriched below; roughly 3.1% of the tested compounds scored in any of these assays.
TRb-SRC2 inh: qHTS for Inhibitors of the Interaction of Thyroid Hormone Receptor and Steroid Receptor Coregulator 2. Thyroid hormone receptor beta (Homo sapiens), P10828. TRbeta-SRC2 peptide binding, fluorescence polarization; receptor liganded with 1 µM T3. Potency, µM (titrated, usually from 106 µM), inactives show at the top dose activity change, negative = inhibition, most hits filed as inhibitors. 0.065% of 280,000 active;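 further: plate controls were bound peptide for no effect and peptide without receptor for full effect; nearly all actives have a fitted effect of over 50% in size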
Target sequence (P10828 whole entry, looked up): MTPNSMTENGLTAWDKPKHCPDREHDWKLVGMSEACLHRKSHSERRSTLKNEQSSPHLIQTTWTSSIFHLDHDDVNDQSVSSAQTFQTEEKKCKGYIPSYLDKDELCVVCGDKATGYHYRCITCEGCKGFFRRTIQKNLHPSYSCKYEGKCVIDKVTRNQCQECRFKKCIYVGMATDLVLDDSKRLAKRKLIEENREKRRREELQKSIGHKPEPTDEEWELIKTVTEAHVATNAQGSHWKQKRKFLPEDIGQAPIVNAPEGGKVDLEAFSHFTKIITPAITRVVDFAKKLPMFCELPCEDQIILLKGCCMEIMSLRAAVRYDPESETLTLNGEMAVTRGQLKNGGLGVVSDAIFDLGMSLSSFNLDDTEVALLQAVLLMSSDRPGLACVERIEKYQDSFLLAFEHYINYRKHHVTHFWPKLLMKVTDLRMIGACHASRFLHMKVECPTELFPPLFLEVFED
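Binding of a 20-amino-acid Texas Red SRC2 peptide (20 nM) to TRb ligand-binding domain (0.6 uM) with agonist T3 at 1 uM was followed by fluorescence polarization after a 5 hr room-temperature incubation.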
TR SRC2 fluor cs: Total Fluorescence Counterscreen for Inhibitors of the Interaction of Thyroid Hormone Receptor and Steroid Receptor Coregulator 2; Potency, µM (top dose mostly 106 µM), without a hit: at the top dose fluorescence change, negative = quenching; TRb/SRC2 Texas Red total fluorescence interference; AID 1479, 2009; 0.29% of 280,000 active; active means well fitted curve in either direction with a large enough effect; inconclusive means small, poorly fitted or top-dose-only effect
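Human TRb ligand-binding domain at 0.6 uM with 20 nM Texas Red SRC2 peptide in Tris buffer containing 1 uM T3 and 5% DMSO, incubated with compound 5 h at ambient temperature. Total fluorescence (555/632 nm) calculated as parallel + 2 × perpendicular.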
Tau fluor cs: Counterscreen qHTS for Inhibitors of Tau Fibril Formation, Fluorescence Polarization; tau K18 P301L Alexa594 fluorescence, heparin fibrillization; Potency, µM (top dose mostly 57.7 µM), for the others: top-dose activity change, negative = decrease; 0.93% of 280,000 active; AID 1463, 2008; further: nearly all actives have a fitted effect of over 55% in size
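Human tau K18 P301L (15 uM unlabeled, 0.24 uM Alexa 594-labeled) in 100 mM sodium acetate pH 7 with 20 uM heparin, 6 hr at 37 C. ThT 30 uM added, 1 hr ambient; Alexa 594 FP and total fluorescence read at 555/632 nm.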
Tau ThT inhib: qHTS for Inhibitors of Tau Fibril Formation, Thioflavin T Binding; recombinant tau K18 P301L (four-repeat tau fragment), heparin-induced fibrillization, ThT fluorescence; Potency, µM (doses to about 57.4 µM), without a hit: top-dose activity, negative = inhibition, most hits filed as inhibitors; 2.1% of 270,000 active; AID 1460, 2008; further: nearly all actives have a fitted effect of over 55% in size
Target sequence (P10636 561-689 P618L limits assumed): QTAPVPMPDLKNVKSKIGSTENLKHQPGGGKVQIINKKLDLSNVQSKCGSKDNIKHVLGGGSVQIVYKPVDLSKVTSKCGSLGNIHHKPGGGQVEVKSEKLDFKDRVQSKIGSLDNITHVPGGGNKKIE
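Recombinant human tau K18 fragment […] carrying P301L, 15 uM unlabeled plus 0.24 uM Alexa 594-labeled, was fibrillized with 20 uM heparin in 100 mM sodium acetate pH 7 for 6 hr at 37 C; 30 uM ThT fluorescence read after 1 hr.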
Tau FP inhib: qHTS for Inhibitors of Tau Fibril Formation, Fluorescence Polarization | Microtubule-associated protein tau (Homo sapiens), P10636 | K18 P301L tau heparin fibrillization, Alexa594 FP, 6 h | Potency, µM (highest dose often 57.7 µM), inactives show top-dose activity, negative = inhibition, most hits filed as inhibitors | 0.39% of 280,000 active; further: nearly all actives have a fitted effect of over 55% in size
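FP of Alexa 594-tau after heparin (20 uM) induction. Substrate: human K18 P301L, 15 uM unlabeled, 0.24 uM labeled. Buffer 100 mM sodium acetate pH 7. 6 hr, 37 C.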
RGS12 GoLoco inh: qHTS Assay for Inhibitors of RGS12 GoLoco Motif Activity (Red Fluorophore) | Guanine nucleotide-binding protein G(i) subunit alpha-1 (Homo sapiens), P63096 | Potency, µM (top dose mostly 61.6 µM), inactives show at the highest dose activity, negative = inhibition, usual class: inhibitors | 0.44% of 230,000 active | AID 880, 2007 | Gai1:RGS12 GoLoco peptide FP, rhodamine, 10 min; active means well fitted inhibition curve with a large enough effect, not every such curve was filed as active; inactive means no such curve, though single readings can be large or run the other way; further: nearly all actives have a fitted effect of over 30% in size
* marks the source's active call; other numbers are inactive results; ? = inconclusive; / = no result shown; [ ] = dose if it differs, or a comment. Unless noted, the call rests on the fitted dose curve; in most records, active means well fitted curve in the direction sought with a large enough effect; inconclusive means small, poorly fitted or top-dose-only effect, or another doubt; inactive means no such curve, though single readings can be large; an effect the other way counts as inactive or inconclusive. Unless noted, on the % scale 0 is the no-effect control and ±100 the full control effect; potency means the concentration at half of the fitted maximal effect.

SMILES	TRb-SRC2 inh	TR SRC2 fluor cs	Tau fluor cs	Tau ThT inhib	Tau FP inhib	RGS12 GoLoco inh
S=C(Nc1ccc2cn[nH]c2c1)Nc1ccc(Cl)cc1Cl	0%	-2%	?	16µM*	-13%	13%
COc1ccc(-c2cn3cc([N+](=O)[O-])ccc3n2)cc1OC	5%	-8%	-22%	4.5µM*	7%	14%
O=C1/C(=C\c2ccc3c(c2)OCO3)CCC/C1=C/c1ccc2c(c1)OCO2	-13%	-1%	-23%	4.5µM*	-7%	59%
Cc1ccc(-c2nnc(Nc3cccc(O)c3)c3ccccc23)cc1S(=O)(=O)N1CCCCC1	2%	-9%	8.9µM*[quencher]	-13%	?	/
Nc1ccccc1Nc1cc(-c2cccc(Cl)c2)nn1-c1ccccc1	-6%	0%	13µM*[quencher]	?	?	-3%
N=C1S/C(=C\c2ccc(-c3cccc(Cl)c3)o2)C(=O)N1c1nccs1	-7%	0%	-25%	3.5µM*	5%	9%
Cc1ccc(NC(=O)c2c(NC(=O)c3ccccc3)sc3c2CCC3)cc1	-5%	2%	-12%	-5%	-11%	/
CCS(=O)(=O)N1N=C(c2ccc(C)cc2)CC1c1cc2ccc(OC)cc2nc1Cl (stereo not drawn)	7%	-2%	?	-9%	40µM*	/
CCOC(=O)C1CCCN(C(=O)CC(c2ccccc2)c2ccccc2)C1 (stereo not drawn)	-3%	-7%	-1%	-5%	-2%	-6%
O=c1c2ccccc2nc(COc2ccccc2)n1/N=C/c1ccc(O)cc1O	3%	1%	16µM*[quencher]	?	-4%	0%
COc1cccc(/C=N/NC(=S)NC2CC3CC2C2C=CCC32)c1O (stereo not drawn)	1%	-1%	0%	-4%	9%	95%
CCOC(=O)c1c(N)ssc1=S	3%	-1%	-27%	7.9µM*	11µM*	-6%
CNc1ccc(/C=C/C(=O)c2cccc3ccccc23)cc1[N+](=O)[O-]	2%	-1%	-24%	6.3µM*	8%	9%
O=C1c2ccccc2C(=O)N1/N=C/c1ccc(O)c(O)c1O	3%	?	?	4µM*	6.3µM*	-21%
Cc1oc(-c2cccc(Cl)c2)nc1CN1CCCC(C(=O)NCc2ccc(Cl)cc2)C1 (stereo not drawn)	-3%	-21%	-12%	?	-1%	/
CC1=C(C#N)C2(O)C(=O)c3ccccc3C2(O)N1 (stereo not drawn)	11%	-2%	-1%	-16%	-7%	1%
Cc1ccc(CCNC(=O)c2ccc3[nH]c(C)c(C)c3c2)cc1	1%	0%	?	?	12%	/
CCOC(=O)c1ccc(Nc2ncccc2[N+](=O)[O-])cc1	2%	-1%	-29%	2.2µM*	-3%	2%
COc1ccc2nc(SCC(=O)Nc3c(C)cccc3C)[nH]c2c1	-20%	2%	-8%	1%	2%	0%
COc1ccc(C(=O)/C=C/c2ccc(OC)c(O)c2)c(F)c1	1%	-7%	-2%	1%	-4%	36%
Cc1ccc(N=c2ssnc2Cl)cc1	-15%	-3%	-25%	14µM*	?	2%
CC(C)c1ccc(NC(=O)C2CCCN2S(=O)(=O)c2ccc3nc(-c4ccccc4)[nH]c3c2)cc1 (stereo not drawn)	6%	-2%	11µM*[quencher]	9%	14µM*	/
O=S(=O)(CCN1CCN(C(c2ccccc2)c2ccccc2)CC1)C(F)(F)F	0%	-3%	-14%	?	-6%	-10%
O=C(Nc1cccc(C(F)(F)F)c1)Nc1ccc2snnc2c1	4%	-2%	?	13%	18µM*	/
CCOc1cccc(CNc2ccc(O)cc2)c1OCc1ccc(Cl)cc1	35µM*	?	?	8.9µM*	13µM*	-22%
SMILES	TRb-SRC2 inh	TR SRC2 fluor cs	Tau fluor cs	Tau ThT inhib	Tau FP inhib	RGS12 GoLoco inh
COC(=O)c1ccccc1	-2%	-1%	/	/	/	7%
COc1ccc(NC(=O)CC2C(=O)N(c3ccc(F)cc3)C(=O)N2CCc2sccc2C)cc1 (stereo not drawn)	-2%	-3%	?	?	-21%	/
Cc1ccc(NS(=O)(=O)c2ccc3[nH]c4c(c3c2)CCCCCC4)cc1	4%	1%	11µM*[quencher]	-12%	?	/
N#CC1=C2SCN(C3CCCCC3)CN2C(=O)CC1c1ccc(F)cc1 (stereo not drawn)	-6%	0%	-11%	28µM*	?	/
N#C/C(=C/c1ccc(N2CCOCC2)o1)c1ccc(Br)cc1	4%	8%	?	14µM*	?	20%
Cc1cccc(N2C(S)=C(C#N)C(=O)NC2c2cccs2)c1 (stereo not drawn)	4%	1%	-29%	32µM*	?	-4%
CC(=O)c1cccc(N=Nc2c(C)[nH]c3ccccc23)c1	0%	-2%	14µM*[quencher]	10µM*	-10%	162%
CCOC(=O)c1c(N)sc2c1CCC(CC)C2 (stereo not drawn)	-8%	-9%	?	?	0%	8%
COc1ccc(S(=O)(=O)NCCOc2ccccc2)cc1OC	-21%	2%	12%	10%	-1%	-3%
CCc1ccc(NC(=O)c2nc3nc(C)cc(C(F)F)n3n2)cc1	-1%	-1%	5%	4%	-4%	/
CCC1=Nc2cc(C(=O)NCC3CCCO3)ccc2Sc2ccc(Cl)cc21 (stereo not drawn)	6%	2%	-5%	-1%	4%	-3%
Oc1ccccc1/C=N/Nc1ncc(Br)cn1	4%	-3%	-8%	-6%	14%	-2%
CCOCCCNC(=O)c1ccc(-n2c(-c3ccccc3)cc3c2CCCCC3)cc1	2%	?	?	13%	20µM*	/
CC(C)(C)c1ccc(/C=C/C(=O)Nc2ccc3c(c2)OCCO3)cc1	6%	-4%	10µM*[quencher]	?	?	6%
COC(=O)c1ccc(C23CC2(C(NP(=O)(c2ccccc2)c2ccccc2)c2ccccc2)C3)cc1 (stereo not drawn)	3%	-9%	-13%	?	-2%	1.4µM*

Bioassay records deposited in PubChem BioAssay by National Center for Advancing Translational Sciences (NCATS).
